Measured values reported in the supplement of paper PMC7411054.
Where a name gives a salt, the structure may show the parent alone. Values without a mark were called inactive.

These compounds were tested on WPMY1-ACTB-RAB5A (assay: phenotypically active (imaging signature differs from DMSO and reproducible) at any of 0.3-9 uM (binary (1 = active, 0 = inactive)); higher = active). Details: treatment time: 24 h.
Procedure, shortened: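 Fifteen reporter lines derived from A549, HepG2 and WPMY1 cells by gene editing, carrying BFP for segmentation plus GFP and RFP/FusionRed markers, were exposed to 0.3, 1, 3 or 9 µM for 24 h in four wells each and imaged live. Live-cell features from each well were normalised to solvent control wells. A well set counted as deviating when ≥3 of 4 wells lay beyond the 95th percentile of control Euclidean distances, and as reproducible when the median replicate Pearson correlation exceeded the 95th percentile of non-replicates. Phenotypic activity was assigned only when both criteria were met.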

SMILES | phenotypically active
CC[C@H]1CN2CC[C@H]1C[C@@H]2[C@@H](O)c1ccnc2ccc(OC)cc12 [Hydroquinidine HCl] | 1 (active)
COc1cc2c(c(OC)c1OC)-c1ccc(O)c(=O)cc1[C@@H](N)CC2 [Trimethylcolchicinic acid] | 0
C[C@@]1(CO)[C@H](O)CC[C@@]2(C)[C@H]1CC[C@H]1C[C@@H]3C[C@@]12CC[C@]3(O)CO [Aphidicolin] | 1 (active)
COC(=O)[C@@]1(O)C[C@H]2O[C@]1(C)n1c3ccccc3c3c4c(c5c6ccccc6n2c5c31)C(=O)NC4 | 1 (active)
COc1ccc(N(C(=O)Oc2c(C)cccc2C)c2ccnc(Nc3ccc(N4CCN(C)CC4)cc3)n2)c(OC)c1 | 1 (active)
COc1ccc2c(c[n+](C)c3c4cc5c(cc4ccc23)OCO5)c1OC [Chelerythrine chloride] | 0
CC[C@@H]1C=CC=CC[C@H](C)[C@@H](O)[C@](C)(O)C(=O)[C@H](C)[C@@H](O)[C@H](C)C(=O)[C@H](C)[C@@H](O)[C@H](C)C=CC(=O)O[C@H]2[C@@H](C)[C@@H](CC1)O[C@@]1(CC[C@@H](C)[C@@H](C[C@H](C)O)O1)[C@@H]2C [Oligomycin A] | 0
CC(C)[C@@]1(NC(=O)[C@@H]2C[C@@H]3c4cccc5[nH]cc(c45)C[C@H]3N(C)C2)O[C@@]2(O)[C@@H]3CCCN3C(=O)[C@H](Cc3ccccc3)N2C1=O [Dihydroergocristine mesylate] | 1 (active)
O=c1[nH]c2ccccc2n1C1CCN(CCCC(c2ccc(F)cc2)c2ccc(F)cc2)CC1 [pimozide] | 0
C[C@]12CC[C@H]3[C@@H](CC[C@]4(O)C[C@@H](O)CC[C@]34C=O)[C@@]1(O)CC[C@@H]2C1=CC(=O)OC1 [Strophanthidin] | 1 (active)
CN1CCC2=C[C@H](O)[C@H]3OC(=O)c4cc5c(cc4[C@H]3[C@@H]21)OCO5 [Hippeastrine hydrobromide] | 0
C=C1[C@@H](O)C2C=CC[C@H](C)C(=O)[C@](C)(O)C=C[C@@H](OC(C)=O)[C@]23C(=O)N[C@H](Cc2ccccc2)[C@@H]3[C@@H]1C (stereo partly specified) [Cytochalasin D] | 1 (active)
COc1ccc(C[C@H]2NC[C@H](O)[C@H]2OC(C)=O)cc1 [Anisomycin] | 1 (active)
C[C@@H]1CC[C@H]2[C@@H](C)C(=O)O[C@@H]3O[C@@]4(C)CC[C@@H]1[C@]32OO4 [Artemisinin] | 1 (active)
O=C1NC(=O)c2c1c1c3ccccc3n3c1c1c2c2ccccc2n1C1CCC3O1 | 1 (active)
Cc1sc2c(c1C)C(c1ccc(Cl)cc1)=N[C@@H](CC(=O)OC(C)(C)C)c1nnc(C)n1-2 | 1 (active)
CN1C[C@H](C(=O)N[C@]2(C)O[C@@]3(O)[C@@H]4CCCN4C(=O)[C@H](Cc4ccccc4)N3C2=O)C[C@@H]2c3cccc4[nH]cc(c34)C[C@H]21.CN1C[C@H](C(=O)N[C@]2(C)O[C@@]3(O)[C@@H]4CCCN4C(=O)[C@H](Cc4ccccc4)N3C2=O)C[C@@H]2c3cccc4[nH]cc(c34)C[C@H]21 [dihydroergotamine] | 0
C[C@@]12C(=O)OC(=O)[C@]1(C)[C@H]1CC[C@@H]2O1 [Cantharidin] | 1 (active)

SMILES | phenotypically active
COc1cc2c(c(OC)c1OC)-c1ccc(OC)c(=O)cc1[C@@H](NC(C)=O)CC2 [colchicine] | 1 (active)
CC(C)(O)[C@H]1O[C@H]2CC[C@@]3(C)[C@@](O)(CC[C@H]4Cc5c([nH]c6ccccc56)[C@@]43C)C2=CC1=O [paxilline] | 0
N#CC(C#N)=NNc1cccc(Cl)c1 | 1 (active)
Cc1c(C(=O)Nc2cccc(C(F)(F)F)c2)cc(-c2ccccc2)n1CCCN1CCOCC1 | 0
CCN1CCN(C(=O)Cc2ccc(Nc3ncc(F)c(Nc4ccc(C(=O)Nc5ccccc5Cl)cc4)n3)cc2)CC1 | 1 (active)
CC(C)(C)c1cc(C=C(C#N)C#N)cc(Br)c1O | 0
O=C(NCCN1CCC2(CC1)C(=O)NCN2c1cccc(F)c1)c1ccc(F)c(F)c1 [ML 298 hydrochloride] | 1 (active)
CC(C)(N)Cc1ccccc1 [phentermine] | 0
CCn1cnc2c(Nc3cccc(Cl)c3)nc(N[C@H]3CCCC[C@H]3N)nc21 | 1 (active)
O=C(Nc1ccncc1)C(=O)c1cn(Cc2ccc(Cl)cc2)c2ccccc12 [Indibulin] | 1 (active)
CC[C@@H](C(=O)[C@@H](C)[C@@H](O)[C@H](C)[C@@H]1O[C@@H]([C@@H](CC)C(=O)O)CC[C@@H]1C)[C@H]1O[C@]2(C=C[C@@H](O)[C@]3(CC[C@@](C)([C@H]4CC[C@](O)(CC)[C@H](C)O4)O3)O2)[C@H](C)C[C@@H]1C [Salinomycin Sodium] | 1 (active)
CC[C@@H](CO)NC(=O)[C@@H]1C=C2c3cccc4c3c(cn4C)C[C@H]2N(C)C1 [methysergide] | 0
CN1C[C@H](C(=O)N[C@]2(C)O[C@@]3(O)[C@@H]4CCCN4C(=O)[C@H](Cc4ccccc4)N3C2=O)C=C2c3cccc4[nH]cc(c34)C[C@H]21 [ergotamine] | 1 (active)
C[C@H](CCC(=O)O)C[C@H](C)C[C@H](C)C(=O)/C=C(\O)[C@H](C)C[C@H](C)C/C=C/[C@@H](C)[C@@H](O)[C@@H](C)[C@@H](O)C[C@@H]1CC[C@@](C)([C@H]2CC[C@@](C)([C@@H](C)O)O2)O1 [Ionomycin free acid] | 1 (active)
N#CC(C#N)=NNc1ccc(OC(F)(F)F)cc1 | 1 (active)
COC1=CC(C)=C[C@@H](C)[C@@H](O)[C@@H](C)CC(C)=CC=C[C@H](OC)[C@@H]([C@@H](C)[C@@H](O)[C@H](C)[C@@]2(O)C[C@@H](O)[C@H](C)[C@@H](C(C)C)O2)OC1=O [Bafilomycin A1] | 1 (active)
COc1cc([C@@H]2c3cc4c(cc3[C@H](O)[C@H]3COC(=O)[C@H]23)OCO4)cc(OC)c1OC [Podophyllotoxin] | 1 (active)
CC[C@]12C=CCN3CC[C@]4(C(=C(C(=O)OC)C1)Nc1ccccc14)[C@@H]32 [Tabersonine dichlorhydrate] | 1 (active)
